SMILES strings stand for the structures. In all, about 120,000 compounds went through this assay and about 5,300 (4.4%) were called active. Another 22% or so got no clear call; they are omitted. The sample holds actives, similar compounds and a random draw of the others, so the mix is not that of the screen. Values without a mark were called inactive. Calls follow the shape of the dose curve; as a rule, active = well fitted inhibition curve with a large enough effect; inconclusive = small, poorly fitted or top-dose-only effect; inactive = no such curve, though single readings can be large or run the other way.
Potency is read from the fitted curve at half-maximal effect.

The nature of the assay: qHTS Primary assay for Inhibitors of Plasmodium falciparum Dd2 growth in vitro. Also: nearly all actives have a fitted effect of over 65% in size.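 As to activity, negative = inhibition: plate controls were DMSO vehicle for no effect and reference drug for full effect.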 The note with it: P. falciparum Dd2 growth, SYBR Green, 72 h; series mostly up to 28.9 µM; activity, negative = inhibition: at the top concentration. Summed up:
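Infected erythrocytes (Dd2, 0.3% parasitemia, 2.5% hematocrit final) are added to compound in RPMI-1640/Albumax II medium, grown 72 h at 37C in low oxygen, then lysed with saponin/Triton-X containing SYBR Green and read by fluorescence.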
Take `CN1C(=O)c2cccn2CC1C(=O)NC1CCN(Cc2ccccc2)CC1` (stereo not drawn): the “activity, negative = inhibition” value is -6.66%.

`Cc1ccc(C(=O)Nc2ccc3c(N4CCCCC4)ncnc3c2)s1`: the Potency was 5.01 µM (active).

In the case of `Cc1ccc(C2CCN(C(=O)c3cnn(-c4ccccc4Cl)c3C3CCN(C(=O)OC(C)(C)C)CC3)C2)cc1` (stereo not drawn), the Potency was 3.98 µM (active).

With `O=C(CCc1conc1-c1ccccc1F)NCc1cccc(C(F)(F)F)c1`, the “activity, negative = inhibition” value was -8.13%.

For `CO[C@H]1C(=O)N(C2CCN(C(=O)c3ccncc3)CC2)[C@H]1c1ccncc1`, the “activity, negative = inhibition” value was 16.9%.

As to `COCc1cn([C@H]2CO[C@H]3[C@@H]2OC[C@H]3OC(=O)Nc2cccc(C#N)c2)nn1`, the “outcome” value is “inactive [at 44.1 µM]”.

On to `CCCCN1C(=O)c2[nH]nc(-c3ccccc3O)c2C1c1cccc(OCc2ccccc2)c1` (stereo not drawn), for which the Potency is 3.16 µM (active).

For the compound `CC(C)(C)c1csc(NC(=O)C[C@H]2NC(=O)c3ccccc3NC2=O)n1`, the result was inactive.

Take `OC1CC([C@@H](Cc2ccccn2)NC2CCC3(CCNCC3)CC2)C1` (stereo partly drawn): the “activity, negative = inhibition” value is -1.91%.

For `CC(C)(C)c1nc(C(=O)N2CCOCC2)n2ccccc12`, the “activity, negative = inhibition” value is -15.6% [at 44.1 µM].

With `CC(=O)NCC(=O)N1Cc2ccccc2CC2(CCCN2Cc2cccnc2)C1` (stereo not drawn), the “activity, negative = inhibition” value was 21.7%.

As to `O=C(CCc1conc1-c1ccccc1)NCc1ccco1`, the “activity, negative = inhibition” value was 8.66%.

Turning to `Cc1nc(N(C)C)ncc1C(=O)N[C@@H]1CCOC[C@H]1Oc1ccccn1`, the Potency entry is “inactive”.

On to `COCc1cc(C[C@@H]2CC[C@H](O)[C@@H](CN(CC3CCCCC3)CC3CCCCC3)O2)no1`, for which the Potency was 3.16 µM (active).

`COc1cccc(NC(=O)c2cnc3n[nH]c(-c4ccc(OC)cc4C)c3n2)c1`: the “activity, negative = inhibition” value was -24.7% [at 44.1 µM].

On to `CC(C)(C)C(=O)N1CCC(c2nn(-c3ccc(F)cc3)c(=O)[nH]2)CC1`, for which the “outcome” value was “inactive [at 44.1 µM]”.

Consider `CC(C)c1noc(-c2cn(C3CCN(C(=O)COc4ccc(F)cc4)CC3)nn2)n1`, for which the Potency is 10 µM (active).

Take `CN1CC2(CCN(C(=O)c3n[nH]c(=O)c4ccccc34)CC2)CC1C(=O)N1CCOCC1` (stereo not drawn): the “activity, negative = inhibition” value is 13.6%.

As to `Cc1noc(C)c1-c1cc(-c2ccccc2Oc2ccccc2)cn2cncc12`, the Potency was 5.62 µM (active).

On to `COc1ccccc1-c1cc(-c2cn[nH]c2)c2onc(C)c2n1`, for which the “outcome” value was “inactive [at 44.1 µM]”.

As for `CCCN1CCc2nc(N3CCN(C)CC3)ncc2C1`, the “activity, negative = inhibition” value is 36.4% [at 5.79 µM].

Regarding `COCCCNc1nc2c(S(=O)(=O)c3ccc(C(C)C)cc3)nnn2c2ccccc12`, the “activity, negative = inhibition” value is -17.5%.

With `COc1ccc(C2c3c(oc4ccccc4c3=O)C(=O)N2Cc2ccc3c(c2)OCO3)cc1` (stereo not drawn), the “activity, negative = inhibition” value is 7.74%.

`O=S(=O)(c1cccs1)N1CCC(OC2CCN(Cc3ccccc3)CC2)CC1`: the Potency was 3.55 µM (active).

For `CCn1nccc1C(=O)N1CCn2nnc(CCC(=O)NCc3ccccc3)c2C1`, the “activity, negative = inhibition” value is -10.8%.

Regarding `Cn1c(=O)n(C)c2cc(NS(=O)(=O)c3ccc(F)cc3)ccc21`, the “activity, negative = inhibition” value is 33%.

For `Cn1nnnc1SCCNCc1ccc(Cl)c(Cl)c1`, the “activity, negative = inhibition” value is -4.54%.

Turning to `Cc1nn(-c2ccc(C(C)C)cc2)c(C)c1[C@@H]1C=C[C@@H](NC(=O)Nc2ccccc2)C1`, the Potency was 11.2 µM (active).

For the compound `Cc1noc(C)c1-c1cc(-c2cncnc2)cn2cncc12`, the “activity, negative = inhibition” value is -3.21% [at 44.1 µM].

On to `O=C(c1nc(-c2cccnc2)c2cnccn12)N1CCN(c2ncccn2)CC1`, for which the compound was called inactive.

As for `C=CCN(C)C(=O)C[C@@H]1c2nc(NC(=O)c3ccc(C(C)(C)C)cc3)sc2C[C@@H]2[C@](C)(CO)[C@H](O)CC[C@]21C`, the Potency was 3.98 µM (active).

Take `CC(=O)NCCC(=O)N1Cc2ccccc2CC2(CCCCN2CC2CCNC2)C1` (stereo not drawn): the compound was classed as inactive.

Take `CC(C)CCN(C(=O)Nc1ccc(Cl)c(Cl)c1)C(C)c1cccs1` (stereo not drawn): the Potency is 10 µM (active).

`O=C(c1cnc2c(c1)N(Cc1ccccc1)CCC2)N1CC[S+](=O)([O-])CC1`: the “activity, negative = inhibition” value is -8.42% [at 44.1 µM].

For the compound `CCc1cccc(NC(=O)CN2C(=O)NC(c3ccc(Cl)cc3)C3=C2COC3=O)c1` (stereo not drawn), the “activity, negative = inhibition” value is -19.7%.

Consider `O=C(c1ccccn1)N1CCC2(CNS(=O)(=O)c3cnccc3O2)C1` (stereo not drawn), for which the “activity, negative = inhibition” value was 2.82%.

On to `CC(C)CN1C(=O)c2ccccc2C(C(=O)NCc2ccccn2)C12CCCC2` (stereo not drawn), for which the “activity, negative = inhibition” value is -1.43%.

For the compound `COc1cccc(-c2n[nH]c3c2C(c2cccc(O)c2)N(C)C3=O)c1` (stereo not drawn), the “activity, negative = inhibition” value was -21.5%.

For the compound `COc1ccc(-c2nccc3c(=O)cc(N(C)c4ccccc4)oc23)cn1`, the “outcome” value is “inactive [at 44.1 µM]”.

As for `O=C(C1CCCO1)N1CCC2(CC1)NCCc1c2[nH]c2ccccc12` (stereo not drawn), the “activity, negative = inhibition” value is -8.14%.

In the case of `CN(C)C[C@H]1C[C@@H](CO)CN(C(=O)CCc2ccncc2)C1`, the “activity, negative = inhibition” value is 7.96%.

For `COC(=O)c1ccc(NC(=O)CCc2c(C)nc3c(c(C)nn3-c3ccc(C)cc3)c2C)cc1`, the Potency was 6.31 µM (active).

Consider `N#Cc1ccc(C(=O)N[C@@H](Cc2ccccc2)C(=O)N2CCCOCCNC(=O)CC2)cc1`, for which the “activity, negative = inhibition” value is -20.6%.

`COc1ccc(N2CCN(C(=O)c3c(C)oc4nc(C)nc(N5CCCC5)c34)CC2)cc1`: the compound was called inactive.

Take `COc1cc(=O)n2c(c1C(=O)Nc1cccc(Br)c1)CCCC2`: the “activity, negative = inhibition” value was 27.2%.

Turning to `CCn1ncc(N2CCCC(CC(=O)NCc3ccc(OC)cc3)C2)cc1=O` (stereo not drawn), the “activity, negative = inhibition” value is -13.4%.

Regarding `CC1(C)[C@H](Cc2cc(-c3ccccc3)on2)C[C@@H]1NCC1CC1`, the Potency was 12.6 µM (active).

Turning to `Cc1cnn(CCC(=O)N2CC(F)(F)C[C@H]2c2nnc(C)o2)c1`, the compound was classed as inactive.

`COc1cccc(C(=O)N2CCC(N3CCCCCC3=O)CC2)c1`: the “activity, negative = inhibition” value was 2.85% [at 44.1 µM].

Take `Cc1cnc(CCNC(=O)c2cn(C)cn2)n1C1CC1`: the “activity, negative = inhibition” value was -21%.

As to `CCCOc1ccc(C2c3c(-c4ccccc4O)n[nH]c3C(=O)N2Cc2cccnc2)cc1` (stereo not drawn), the “activity, negative = inhibition” value was -2.57%.

On to `O=C(c1cccc(Cl)c1)N1CCC2(CC1)NCc1ccccc1NC2=O`, for which the “activity, negative = inhibition” value is 13.6%.

Consider `NC(=O)CCNC(=O)C1=C[C@@H](NC(=O)CC2(CC(=O)O)CCCC2)[C@@H](O)[C@H](O)C1`, for which the “activity, negative = inhibition” value was 1.07% [at 44.1 µM].

`COc1ccc([C@H]2C[C@@H](O)[C@@H](O)[C@@H]2NC(=O)c2ccccc2)cc1`: the “activity, negative = inhibition” value was -24.6% [at 44.1 µM].

As to `COc1ccc(CN2CCC3(CC2)Cc2ccccc2CNC3=O)cn1`, the “activity, negative = inhibition” value was 2.24%.

Turning to `Cc1nc(-c2c3n(c(=O)n(Cc4ccc(Br)cc4)c2=O)CCCCC3)no1`, the “activity, negative = inhibition” value was -2.97%.

`CCOc1ccc(C(=O)Nc2ccc3nc4c(c(Nc5ccccc5OC)c3c2)CCCC4)cc1`: the Potency was 11.2 µM (active).

`CCC[S+](=O)([O-])NC1CCN(C(=O)N2CC3CC(C2)[C@H]2CCCC(=O)N2C3)CC1` (stereo partly drawn): the “activity, negative = inhibition” value is -12.6%.

For the compound `CC(C)(C)C(=O)Cn1ccn2nc3c(c2c1=O)CCCC3`, the “activity, negative = inhibition” value was -23.6%.

In the case of `Cc1c[nH]c(CN2CCCC(CCc3ccc(F)cc3F)C2)c(C)c1=O` (stereo not drawn), the Potency was 10 µM (active).

With `O=C1CCN(C(=O)C2CCN(C(=O)NC3CCCCC3)CC2)CCCCCCN1`, the “activity, negative = inhibition” value was -11.1%.

For the compound `COc1ccc(-c2nc(Cn3c(=O)cc(C)c4c(C)nn(-c5ccccc5)c43)c(C)o2)cc1OC`, the “activity, negative = inhibition” value was 14.2%.

Take `COc1ccc(C(=O)N[C@H](c2cnn(C)c2)C2CC(O)C2)c(F)c1F` (stereo partly drawn): the compound was called inactive.

These data come from PubChem BioAssay AID1347417 (National Center for Advancing Translational Sciences (NCATS), 2020).
